PubChem BioAssay AID652016 (National Center for Advancing Translational Sciences (NCATS), 2013)
Results filed as inconclusive are left out. Calls of active or inactive are those of the source. Calls follow the shape of the dose curve; as a rule, active = well fitted inhibition curve with a large enough effect; inconclusive = small, poorly fitted or top-dose-only effect; inactive = flat fitted curve, though single readings scatter.

Each compound was assayed against Luciferin 4-monooxygenase (Photinus pyralis) (UniProt P08659) (assay: qHTS Assay for Inhibitors of Firefly Luciferase from the GSK Published Protein Kinase Inhibitor Set). Conditions: purified firefly luciferase, luminescence inhibition; series mostly up to 57.5 µM; activity change, negative = inhibition: at the top concentration.
Excerpt: FLuc (firefly luciferase) is the prototypical bioluminescent reporter gene from Photinus pyralis.[1] The enzyme catalyzes the oxidation luciferin via luciferin-AMP to produce light. FLuc is used in cell-based reporter gene-based assays for screening small molecule chemical libraries. However, small molecule luciferase inhibitors present in most large chemical libraries are often enriched in the output of high throughput screens using this reporter sometimes complicating interpretation and candidate selection.
RLuc is a bioluminescent reporter gene luciferase from Renilla reniformis, also known as the sea pansy. RLuc uses the luciferin substrate coelenterazine. RLuc is often used in combination with the nonhomologous luciferase FLuc (firefly luciferease) as a trasfection or pathway normalization control. Recently, non-homologous reporters have been described for high throughput screening 'coincidence' reporter gene strategies.
1. Fan F, Wood KV (2007) Bioluminescent assays for high-throughput screening. Assay Drug Dev Technol 5: 127-136.
2. Thorne N, Inglese J, Auld DS (2010) Illuminating insights into firefly luciferase and other bioluminescent reporters used in chemical biology. Chem Biol 17: 646-657.
3. […] Chem Biol 19: 1060-1072.
4. Michelini E, Cevenini L, Mezzanotte L, Coppa A, Roda A (2010) Cell-based assays: fuelling drug discovery. Anal Bioanal Chem 398: 227-238.
5. Cheng KC, Inglese J (2012) A coincidence reporter-gene system for high-throughput screening. Nat Methods 9: 937.
Biochemical firefly luciferase enzyme assay
NCGC Assay Protocol Summary:
Reagents: 50mM Tris acetate, pH 7.5; 10mM Mg acetate; 10uM D-luciferin (Sigma #L9504); 10uM ATP; 0.01% Tween-20; 0.05% BSA; 10nM P. pyralis luciferase (Sigma #L9506)
Control compounds used were two known firefly luciferase inhibitors (compounds (2) and (5) in Auld et al., 2010), and DMSO.
Three microliters containing firefly luciferase substrates in buffer (final concentrations: 50mM Tris acetate, pH 7.5, 10mM Mg acetate, 0.01% Tween-20, 0.05% BSA, 10uM D-luciferin, and 10uM ATP) are dispensed into each well of a Greiner white, solid-bottom 1536-well format plate using a flying reagent dispenser (FRD). These assay plates were then treated with 23nL of compound or DMSO using a Kalypsys pin tool, which allows for delivery of a 7-point interplate titration of each compound to the assay plates (quantitative HTS), with final compound concentrations ranging from approximately 60uM to 300pM. One microliter of firefly luciferase in 50mM Tris-acetate buffer was then delivered by FRD to each well for a final enzyme concentration of 10nM. Luciferase activity was then measured using an Envision plate reader (PerkinElmer), with an average incubation time of 5 min.
% is scaled to controls: 0 for no effect and ±100 for the full control effect; potency is read from the fitted curve at half-maximal effect.

Sequence of Luciferin 4-monooxygenase (Photinus pyralis) (P08659 whole entry, looked up): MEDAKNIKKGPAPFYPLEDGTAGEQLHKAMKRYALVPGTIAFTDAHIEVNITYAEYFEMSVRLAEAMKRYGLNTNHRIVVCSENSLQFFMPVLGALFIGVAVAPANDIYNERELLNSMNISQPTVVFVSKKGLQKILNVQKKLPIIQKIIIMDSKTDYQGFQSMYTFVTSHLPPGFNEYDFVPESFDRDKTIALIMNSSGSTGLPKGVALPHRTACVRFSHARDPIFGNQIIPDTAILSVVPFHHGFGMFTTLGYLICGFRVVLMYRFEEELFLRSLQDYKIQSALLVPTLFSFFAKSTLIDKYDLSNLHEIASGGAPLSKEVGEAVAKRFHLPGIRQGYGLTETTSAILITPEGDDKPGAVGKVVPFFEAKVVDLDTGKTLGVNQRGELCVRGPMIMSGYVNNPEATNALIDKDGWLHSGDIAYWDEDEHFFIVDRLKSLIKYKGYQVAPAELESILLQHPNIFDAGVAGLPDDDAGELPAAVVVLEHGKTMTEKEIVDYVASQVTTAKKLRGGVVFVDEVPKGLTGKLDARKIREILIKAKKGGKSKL

Activity change, negative = inhibition, inactive:
CCN(CC)Cc1ccc(Nc2nccc(-c3cnn4ncccc34)n2)cc1 -7.2%
COc1ccc(C2=C(N3CCc4ccccc43)C(=O)NC2=O)cc1 -13.5%
FC(F)(F)c1ccc(-c2nn3ncccc3c2-c2ccnc(Nc3ccc4c(c3)OCCO4)n2)cc1 -13.8%
CN(C)CCCn1c(-c2nonc2N)nc2cnccc21 10.5%
CS(=O)(=O)CCNCc1ccc(-c2ccc3ncnc(Nc4ccc(OCc5cccc(C(F)(F)F)c5)cc4)c3c2)o1 0.519%
CCS(=O)(=O)c1ccc(OC)c(Nc2ncc(-c3cccc(OC)c3)o2)c1 -4.23%
Fc1ccc(-c2ncn(C3CCNCC3)c2-c2ccnc(Oc3cccc(C(F)(F)F)c3)n2)cc1 -0.174%
Cc1cccc2c(N=Nc3ccc(S(N)(=O)=O)cc3)c(O)[nH]c12 -17.8%
O=C1NC(=O)C(c2cccc([N+](=O)[O-])c2)=C1Nc1cc(Cl)c(O)c(Cl)c1 -10.5%
CNC(=O)c1ncccc1Nc1nc(Nc2cc3c(cc2OC)CCCN3C(=O)CN(C)C)nc2[nH]ccc12 14.4%
O=C(Nc1n[nH]c2nc(-c3ccco3)ccc12)C1CC1 -2.36%
COC(=O)c1cncc(C=Cc2c(C)cc(O)cc2C)c1 -5.74%
CC(=O)Nc1cccc(C#Cc2cncnc2Nc2ccc(OCc3cccc(F)c3)c(Cl)c2)n1 -10.5%
CC(C)c1ccc2c(N=Nc3ccc(S(N)(=O)=O)cc3)c(O)[nH]c2c1 -12.5%
Nc1ncnc2occ(-c3ccc(NC(=O)Nc4cccc(C(F)(F)F)c4)cc3)c12 4.49%
COc1cc2ncn(-c3cc(OCc4cccs4)c(C(N)=O)s3)c2cc1OC 5.36%
Cc1cc(O)cc(C)c1C=Cc1cncc(C(N)=O)c1 -0.957%
COc1cccc(-n2nc(C)c3c(NN=C(C)c4ccncc4)ncnc32)c1 -0.792%
COc1ccc(-c2nn3ncccc3c2-c2ccnc(Nc3ccc4c(c3)OCCO4)n2)cc1 -11%
CCn1c(-c2nonc2N)nc2c(C#CCN)ncc(OCCCN)c21 2.26%
CCNC(=O)OC1CNC(C#Cc2cc3ncnc(Nc4ccc(OCc5cccc(F)c5)c(Cl)c4)c3s2)C1 (stereo not given) -14.8%
Cc1ccc(C(=O)NC2CCCCC2)cc1-c1ccc(C(=O)NCC2CC2)cc1 -11%
CN1CCC(n2cnc(-c3ccc(F)cc3)c2-c2ccnc(N)n2)CC1 -4.55%
CC(=O)NCc1cccc(C#Cc2cncnc2Nc2ccc(OCc3cccc(F)c3)c(Cl)c2)c1 -82.4%
COc1ccc2cc(-c3c(-c4ccncc4)nc(-c4ccc(S(C)(=O)=O)cc4C)n3C)ccc2c1 -2.8%
NS(=O)(=O)c1ccc(Nc2ncc(-c3ccccc3)o2)cc1 -5.78%
CS(=O)(=O)CCNCc1nc(-c2ccc3ncnc(Nc4ccc(F)c(Cl)c4)c3c2)cs1 4.87%
COc1cccc(COc2cc(-n3cnc4ccccc43)sc2C(N)=O)c1 2.69%
CCc1nccc2c1nc(-c1nonc1N)n2CC 4.72%
Cc1nn(C)c2cc(N(C)c3ccnc(Nc4cccc(S(N)(=O)=O)c4)n3)ccc12 0.13%
Nc1nonc1-c1nc2cnccc2n1C1CC1 5.21%
COc1cc2c(cc1Nc1nc(Nc3ccsc3C(N)=O)c3cc[nH]c3n1)N(C(=O)CN(C)C)CCC2 4.82%

Potency, inactive:
Nc1ncnc2occ(-c3ccc(NC(=O)Nc4cc(C(F)(F)F)ccc4F)cc3)c12

Potency, active:
Fc1ccc(-c2nn3ccccc3c2-c2ccncc2)cc1 1.16 µM
COc1cc(Nc2ncc(-c3ccccc3)o2)cc(OC)c1 6.51 µM
c1ccc(Nc2ncc(-c3ccccc3)o2)cc1 0.259 µM
NS(=O)(=O)c1cccc(Nc2cc(-c3ccc(F)cc3)[nH]n2)c1 11.6 µM
Cc1cccc(Nc2ncc(-c3ccccc3)o2)c1 0.58 µM
COC(=O)Nc1nc2ccc(Oc3ccc(NC(=O)Nc4ccccc4)cc3)cc2[nH]1 14.6 µM
NC(=O)c1cccc(Nc2nccc(Nc3cccc(F)c3)n2)c1 0.73 µM
